Laboratory results from paper PMC5913336, “True equilibrium measurement of transcription factor-DNA binding affinities using automated polarization microscopy”.

Each sequence was assayed against Tll (Drosophila melanogaster, UniProt P18102 21-118) (assay: FP; 33 mM phosphate pH 7.0, 90 mM NaCl, 0.01% Tween 20, 0.1 mM DTT, 0.5% agarose; room temperature). Conditions: tags: N-GST (pGEX-6P-1, kept); dsDNA, one strand shown.
Tll, sequence (P18102 21-118): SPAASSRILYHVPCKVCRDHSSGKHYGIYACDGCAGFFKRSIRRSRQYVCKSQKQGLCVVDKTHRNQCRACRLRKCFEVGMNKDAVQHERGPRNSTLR

Going from ATAAAGTCAAAT to AAACAGTCAAAT, the binding signal rises from 2.33 Kd / Kd of best base at the position to 11.1 Kd / Kd of best base at the position.

Going from TAAAAGTCAAAT to AAGAAGTCAAAT, the binding signal falls from 2.03 Kd / Kd of best base at the position to 1.73 Kd / Kd of best base at the position.

Going from AAAAAGTAAAAT to AGAAAGTCAAAT, the binding signal falls from 18.6 Kd / Kd of best base at the position to 2.99 Kd / Kd of best base at the position.

First: AAAAAGTTAAAT
Second: AAAAAGTCCAAT
The binding signal of the first is lower: 2.32 Kd / Kd of best base at the position for the first, 14.4 Kd / Kd of best base at the position for the second.

Compared with AAAAAGTCAGAT, AAAAAGCCAAAT is higher in binding signal: 4.13 Kd / Kd of best base at the position for the first, 7.08 Kd / Kd of best base at the position for the second.

Compared with AATAAGTCAAAT, ACAAAGTCAAAT is higher in binding signal: 2.37 Kd / Kd of best base at the position for the first, 3.41 Kd / Kd of best base at the position for the second.

Going from AAAAAGTCTAAT to AAAAACTCAAAT, the binding signal rises from 13.1 Kd / Kd of best base at the position to 57.7 Kd / Kd of best base at the position.

First: AACAAGTCAAAT
Second: AAAAAGTCACAT
The binding signal of the first is higher: 3.38 Kd / Kd of best base at the position for the first, 1.72 Kd / Kd of best base at the position for the second.

Compared with AAAAAGGCAAAT, AAAAAGTGAAAT is higher in binding signal: 7.78 Kd / Kd of best base at the position for the first, 71.7 Kd / Kd of best base at the position for the second.

Going from AAAACGTCAAAT to CAAAAGTCAAAT, the binding signal falls from 8.65 Kd / Kd of best base at the position to 2.71 Kd / Kd of best base at the position.

Compared with AAAAATTCAAAT, AAAAAGTCAAGT is lower in binding signal: 71.4 Kd / Kd of best base at the position for the first, 3.05 Kd / Kd of best base at the position for the second.

First: AAAAAGTCAAAC
Second: AAAAAGTCAATT
The binding signal of the first is lower: 1.05 Kd / Kd of best base at the position for the first, 1.96 Kd / Kd of best base at the position for the second.

Going from AAAAAATCAAAT to AAAATGTCAAAT, the binding signal rises from 10.1 Kd / Kd of best base at the position to 15 Kd / Kd of best base at the position.

Compared with AAAAAGTCGAAT, GAAAAGTCAAAT is lower in binding signal: 5.21 Kd / Kd of best base at the position for the first, 1.71 Kd / Kd of best base at the position for the second.

Compared with AAAAAGTCATAT, AAAAAGTCAAAA is lower in binding signal: 3.23 Kd / Kd of best base at the position for the first, 1.57 Kd / Kd of best base at the position for the second.

First: AAATAGTCAAAT
Second: AAAAGGTCAAAT
The binding signal of the first is higher: 12.4 Kd / Kd of best base at the position for the first, 6.02 Kd / Kd of best base at the position for the second.

First: AAAAAGACAAAT
Second: AAAAAGTCAACT
The binding signal of the first is higher: 36.4 Kd / Kd of best base at the position for the first, 2.61 Kd / Kd of best base at the position for the second.

Going from AAAGAGTCAAAT to AAAAAGTCAAAG, the binding signal falls from 3.96 Kd / Kd of best base at the position to 2.05 Kd / Kd of best base at the position.

Work on AAAAAGTCAAAT yielded a Kd of ~4.1 nM.
